Measured values published in PubChem BioAssay AID2284205 (EPA ToxCast).
Active and inactive are the calls of the source. The calls were made as follows: active = hit-call score of the fitted dose curve at least 0.9, where 1 is the maximum; inactive = score below 0.9.

Molecular target: Peroxisome proliferator-activated receptor gamma (Homo sapiens) (UniProt P37231)
Experiment: ERF_TW_NR_hPPARG: Eurofins (ERF) Nuclear Receptor (NR) Radioligand Binding LeadHunter Assay for human Peroxisome Proliferator-activated Receptor gamma (PPARg) Agonism, conducted at Taiwan lab site
Description: ERF_TW_NR_hPPARG is a biochemical, single-readout assay that uses extracted gene-proteins in a cell-free assay. Measurements were taken 24 hour after chemical dosing in a 96-well plate. See PPARgamma Human NHR Binding (Agonist Radioligand) Assay, Panlabs.ERF_TW_NR_hPPARG is an assay component calculated from the ERF_TW_NR_hPPARG assay. It is designed to measure radioligand binding using a type of binding reporter as detected by scintillation counting with radiometry technology.Data from the assay component ERF_TW_NR_hPPARG was analyzed at the assay endpoint, ERF_TW_NR_hPPARG, in the positive analysis fitting direction relative to DMSO as the negative control and baseline of activity. Using a type of binding receptor, gain-of-signal activity can be used to understand changes in binding receptor as they relate to gene PPARG.To generalize the intended target to other relatable targets, this assay endpoint is annotated to the nuclear receptor intended target family, where the subfamily is non-steroidal.
Human recombinant PPARgamma-LBD expressed in insect cells are used in modified Tris-HCl buffer pH 7.2. A 0.03 ug aliquot is incubated with 5 nM [3H]Rosiglitazone and 1 ug anti-GST antibody for 24 hours at 4C. Non-specific binding is estimated in the presence of 10 uM rosiglitazone. Receptors are counted to determine [3H]Rosiglitazone specifically bound. […]

Chain of Peroxisome proliferator-activated receptor gamma (Homo sapiens) (P37231 whole entry, looked up): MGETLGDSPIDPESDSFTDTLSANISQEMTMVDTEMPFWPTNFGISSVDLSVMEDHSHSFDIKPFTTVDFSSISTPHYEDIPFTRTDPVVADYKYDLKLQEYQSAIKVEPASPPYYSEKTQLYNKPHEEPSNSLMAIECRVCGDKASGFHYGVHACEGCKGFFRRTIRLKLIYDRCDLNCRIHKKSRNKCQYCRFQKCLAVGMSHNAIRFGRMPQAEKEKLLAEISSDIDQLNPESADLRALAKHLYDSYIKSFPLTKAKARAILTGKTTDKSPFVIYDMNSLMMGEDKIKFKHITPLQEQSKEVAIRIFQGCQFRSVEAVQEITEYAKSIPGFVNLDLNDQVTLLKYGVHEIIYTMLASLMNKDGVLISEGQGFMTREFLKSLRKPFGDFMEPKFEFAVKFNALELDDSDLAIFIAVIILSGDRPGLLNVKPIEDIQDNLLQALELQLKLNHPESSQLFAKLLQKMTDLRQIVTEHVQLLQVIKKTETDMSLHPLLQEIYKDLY

| Structure (SMILES) | AC50 |
| --- | --- |
| O=C(O)C(F)(F)C(F)(F)C(F)(F)C(F)(F)C(F)(F)C(F)(F)C(F)(F)C(F)(F)F | 18.6 µM (active) |
| COC(=O)C(F)(F)C(F)(F)OC(F)(C(F)(F)F)C(F)(F)OC(F)=C(F)F (configuration not stated) | 3.72 µM (active) |
